Measured values taken from PubChem BioAssay (NCATS).
Results filed as inconclusive are left out. Calls of active or inactive are those of the source. Unless noted, the call rests on the fitted dose curve.

Key:
[1] = target: Lysosomal acid glucosylceramidase (Homo sapiens) (UniProt P04062); test: Glucocerebrosidase-p2 (AID 348; in the data active means potency below about 10 µM; further: potency means the concentration at half of the fitted maximal effect); settings: purified GBA, blue fluorogenic substrate, 40 min
Chain of Lysosomal acid glucosylceramidase (Homo sapiens) (P04062 whole entry, looked up): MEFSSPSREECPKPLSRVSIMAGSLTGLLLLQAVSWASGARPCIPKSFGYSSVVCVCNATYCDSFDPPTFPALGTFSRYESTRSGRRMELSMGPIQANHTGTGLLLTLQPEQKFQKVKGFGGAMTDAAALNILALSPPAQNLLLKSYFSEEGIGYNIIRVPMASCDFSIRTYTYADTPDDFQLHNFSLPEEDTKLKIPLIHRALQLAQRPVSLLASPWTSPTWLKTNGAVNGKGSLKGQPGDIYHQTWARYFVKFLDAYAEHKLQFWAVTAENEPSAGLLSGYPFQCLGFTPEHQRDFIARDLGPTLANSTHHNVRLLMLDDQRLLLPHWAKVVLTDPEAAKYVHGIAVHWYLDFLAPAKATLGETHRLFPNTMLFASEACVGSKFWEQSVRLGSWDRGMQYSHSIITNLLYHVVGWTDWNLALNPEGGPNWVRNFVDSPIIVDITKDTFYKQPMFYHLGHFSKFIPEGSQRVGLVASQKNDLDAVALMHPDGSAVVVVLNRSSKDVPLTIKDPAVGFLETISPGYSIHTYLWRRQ
How it was run: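 Compounds titrated from 0.6 nM upwards against 0.2 nM enzyme in pH 5.9 citric acid/KH2PO4, taurocholate, tween-20; blue fluorogenic substrate 80 uM, 40 min room temperature, stopped and read Ex 365/Em 440 for AC50.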

[2] = NFAT Signaling Pathway (AID 444; active means well fitted curve in either direction with a large enough effect, not every such curve was filed as active;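 further: carbachol stimulus at about its EC50 of 1 µM final; on the % scale 0 is the no-effect control and ±100 the full control effect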); settings: Jurkat NFAT-bla M1, carbachol, beta-lactamase ratio, 5 h; at 7.69 µM (top of the series) unless noted
How it was run: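 Read-out: CCF4 FRET ratio (460 nm/530 nm) after 1 h RT dye loading, used for %activity and AC50 from titration series. Cells: Jurkat NFAT-β-lactamase/M1 line, treated with compound plus 1 uM carbachol for 5 h, 37 °C.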

[3] = Stat Signaling Pathway (AID 446; active means well fitted curve in either direction with a large enough effect, not every such curve was filed as active;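 further: ME-180 cervical cancer cells given 40 pM IL-6 alongside compound; SIE-controlled beta-lactamase reporter measured as 460/530 nm FRET emission ratio; on the % scale 0 is the no-effect control and ±100 the full control effect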); settings: ME-180 (cervical carcinoma) SIE beta-lactamase reporter, IL-6 stimulated, 5 h; at 7.69 µM (top of the series) unless noted
How it was run: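 IL-6/STAT signaling read in ME-180 cells via an SIE beta-lactamase reporter. Stimulus was 40 pM IL-6 (its AC50) for 5 hrs, so both activation and inhibition register.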

[4] = target: Glucocorticoid receptor (Homo sapiens) (UniProt P04150); test: GR-EFC Redistribution (AID 451); settings: CHO-K1 GR-EFC translocation, beta-gal luminescence, 2 h; further: potency means the concentration at half of the fitted maximal effect
Chain of Glucocorticoid receptor (Homo sapiens) (P04150 whole entry, looked up, the tested form may be a part): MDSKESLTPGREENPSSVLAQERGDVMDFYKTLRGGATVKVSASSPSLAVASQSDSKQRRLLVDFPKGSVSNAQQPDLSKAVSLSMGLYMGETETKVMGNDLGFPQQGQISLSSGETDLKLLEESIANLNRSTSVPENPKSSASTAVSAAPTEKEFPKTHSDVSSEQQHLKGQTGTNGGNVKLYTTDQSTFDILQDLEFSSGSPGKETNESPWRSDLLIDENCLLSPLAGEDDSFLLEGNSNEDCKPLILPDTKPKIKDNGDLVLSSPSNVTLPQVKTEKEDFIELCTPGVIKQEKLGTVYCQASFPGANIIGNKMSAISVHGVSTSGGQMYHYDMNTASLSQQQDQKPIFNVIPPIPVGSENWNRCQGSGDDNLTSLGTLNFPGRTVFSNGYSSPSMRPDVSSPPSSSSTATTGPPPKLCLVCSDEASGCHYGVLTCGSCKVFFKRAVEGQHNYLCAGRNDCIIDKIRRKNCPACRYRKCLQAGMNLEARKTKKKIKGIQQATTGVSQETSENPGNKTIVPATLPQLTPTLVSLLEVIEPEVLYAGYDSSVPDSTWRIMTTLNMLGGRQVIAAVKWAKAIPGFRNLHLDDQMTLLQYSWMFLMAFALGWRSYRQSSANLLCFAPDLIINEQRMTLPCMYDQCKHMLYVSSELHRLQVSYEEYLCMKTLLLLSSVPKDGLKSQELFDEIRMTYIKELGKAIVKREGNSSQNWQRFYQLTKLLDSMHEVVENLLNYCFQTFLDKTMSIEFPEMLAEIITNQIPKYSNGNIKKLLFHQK
How it was run: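 Translocation of GR-ED fusion to nuclear EA restores b-gal, read by luminescence after 1 h room-temperature detection. Engineered CHO-K1 biosensor cells, 1,000/well, exposed 2 h at 37 C to titrations up to 46 uM final.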

[5] = target: Mitogen-activated protein kinase 10 (Mus musculus) (UniProt Q61831); test: JNK3 AlphaScreen Assay (AID 530; active means well fitted curve in either direction with a large enough effect, not every such curve was filed as active;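 further: kinase came from lysate of stimulated human HepG2 cells; signal reports phosphorylation of biotinylated GST-cJun 1-79 at Ser73 with 10 µM ATP; on the % scale 0 is the no-effect control and ±100 the full control effect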); settings: JNK3 lysate, c-Jun phosphorylation; series mostly up to 57.1 µM
How it was run: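 Room-temperature AlphaScreen kinase assay; pre-activated HepG2 lysate as JNK3 source, biotin-GST-cJun(1-79) substrate, 10 uM ATP, compound 15 min preincubation.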

[6] = target: 3',5'-cyclic-AMP phosphodiesterase 4B (Homo sapiens) (UniProt Q07343); test: qHTS Assay for Inhibitors of PDE-IV (AID 607; active means well fitted activation curve with a large enough effect in the main read-out, with a control signal flat, not every such curve was filed as active; further: % of control where 0% means no effect); settings: HEK293 ACTOne CNG channel cells, membrane potential fluorescence; series mostly up to 22.9 µM
Chain of 3',5'-cyclic-AMP phosphodiesterase 4B (Homo sapiens) (Q07343 whole entry, looked up): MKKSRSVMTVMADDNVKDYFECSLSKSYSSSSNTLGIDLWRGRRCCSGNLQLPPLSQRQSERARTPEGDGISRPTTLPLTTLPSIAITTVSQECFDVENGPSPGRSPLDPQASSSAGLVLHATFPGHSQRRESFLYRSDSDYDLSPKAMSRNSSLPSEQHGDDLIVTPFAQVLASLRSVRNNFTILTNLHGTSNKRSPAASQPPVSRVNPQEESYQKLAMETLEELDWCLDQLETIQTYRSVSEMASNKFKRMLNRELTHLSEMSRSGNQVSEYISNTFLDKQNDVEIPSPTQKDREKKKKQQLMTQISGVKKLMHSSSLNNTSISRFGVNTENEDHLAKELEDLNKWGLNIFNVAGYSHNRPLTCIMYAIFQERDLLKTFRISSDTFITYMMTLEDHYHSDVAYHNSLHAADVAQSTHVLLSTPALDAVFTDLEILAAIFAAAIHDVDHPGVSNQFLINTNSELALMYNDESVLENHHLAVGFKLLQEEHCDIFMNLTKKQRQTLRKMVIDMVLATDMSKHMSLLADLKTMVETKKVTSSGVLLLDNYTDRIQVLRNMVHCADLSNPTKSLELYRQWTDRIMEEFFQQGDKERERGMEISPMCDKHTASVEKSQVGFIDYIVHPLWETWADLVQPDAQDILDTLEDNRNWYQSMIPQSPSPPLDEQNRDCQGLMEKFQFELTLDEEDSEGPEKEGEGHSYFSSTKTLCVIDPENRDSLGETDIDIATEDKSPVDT
How it was run: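 Live HEK293 cells with a modified cyclic nucleotide-gated (CNG) channel report intracellular cAMP via membrane-potential dye fluorescence (ex 535/em 590 nm). Endogenous PDE-IV was targeted. Compounds were tested at up to 22.9 uM final; RO 20-1724 100 uM served as control.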

[7] = qHTS Assay for Lipid Storage Modulators (AID 1519); settings: Drosophila S3 cells, BODIPY lipid droplet/cell ratio, laser cytometry, cells loaded with oleic acid; for activity change, negative = inhibition: at 57.5 µM (top of the series)
How it was run: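 Cells seeded at 5,000 per well were treated with compounds over a concentration series and loaded with oleic acid (400 uM, as added). Lipid droplet fluorescence (488 nm excitation, 500-530 nm channel) was read by laser-scanning cytometry and normalized to 20 uM Triacsin C.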

[8] = Primary qHTS for small molecule stabilizers of the endoplasmic reticulum resident proteome: Secreted ER Calcium Modulated Protein (SERCaMP) assay (AID 1508630; active means well fitted curve in the direction sought with a large enough effect; an effect the other way counts as inactive or inconclusive; further: on the % scale 0 is the no-effect control and ±100 the full control effect); settings: SH-SY5Y GLuc-SERCaMP (Gaussia luciferase released on ER calcium loss) secretion, thapsigargin, luminescence; series mostly up to 38.4 µM
How it was run: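 GLuc-SERCaMP-expressing SH-SY5Y cells, pretreated 16 h with compound, are challenged with thapsigargin to empty ER calcium stores; after 4 h, coelenterazine is added directly to the medium and luminescence is imaged.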

[9] = target: Cytochrome P450 1A2 (Homo sapiens) (UniProt P05177); test: p450-cyp1a2 (AID 410); settings: recombinant CYP1A2, luciferin-ME demethylation, luminescence; series mostly up to 57 µM; further: potency means the concentration at half of the fitted maximal effect;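 on activity change, negative = inhibition: -100% = full effect of reference inhibitor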
Chain of Cytochrome P450 1A2 (Homo sapiens) (P05177 whole entry, looked up): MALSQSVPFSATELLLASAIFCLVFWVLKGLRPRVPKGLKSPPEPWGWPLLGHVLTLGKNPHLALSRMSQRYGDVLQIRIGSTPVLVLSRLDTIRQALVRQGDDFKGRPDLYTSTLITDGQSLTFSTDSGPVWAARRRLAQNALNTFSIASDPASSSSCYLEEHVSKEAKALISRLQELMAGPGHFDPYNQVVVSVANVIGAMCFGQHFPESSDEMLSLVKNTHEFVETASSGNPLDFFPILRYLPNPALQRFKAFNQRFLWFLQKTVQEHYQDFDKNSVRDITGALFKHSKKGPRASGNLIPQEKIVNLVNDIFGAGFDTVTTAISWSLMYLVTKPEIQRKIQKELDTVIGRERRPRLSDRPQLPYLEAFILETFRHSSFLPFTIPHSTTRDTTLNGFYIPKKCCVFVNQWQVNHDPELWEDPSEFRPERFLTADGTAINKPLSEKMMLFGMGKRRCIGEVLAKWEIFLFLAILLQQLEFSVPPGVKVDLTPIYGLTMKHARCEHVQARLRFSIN
How it was run: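 Human CYP1A2 (20nM) demethylated Luciferin-ME at its Km (100uM) in 100mM KPO4. After 10 min compound preincubation, NADPH regeneration ran the reaction 60 min at room temperature. Luciferin was read by luminescence, normalized to 57 uM furafylline.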

[10] = target: Cytochrome P450 3A4 (Homo sapiens) (UniProt P08684); test: qHTS Assay for Activators of Cytochrome P450 3A4 (AID 885; active means well fitted curve in the direction sought with a large enough effect; an effect the other way counts as inactive or inconclusive; further: nearly all actives have a fitted effect of over 65% in size); settings: recombinant CYP3A4, Luciferin-PPXE luminescence, 60 min; series mostly up to 57.1 µM
Chain of Cytochrome P450 3A4 (Homo sapiens) (P08684 whole entry, looked up): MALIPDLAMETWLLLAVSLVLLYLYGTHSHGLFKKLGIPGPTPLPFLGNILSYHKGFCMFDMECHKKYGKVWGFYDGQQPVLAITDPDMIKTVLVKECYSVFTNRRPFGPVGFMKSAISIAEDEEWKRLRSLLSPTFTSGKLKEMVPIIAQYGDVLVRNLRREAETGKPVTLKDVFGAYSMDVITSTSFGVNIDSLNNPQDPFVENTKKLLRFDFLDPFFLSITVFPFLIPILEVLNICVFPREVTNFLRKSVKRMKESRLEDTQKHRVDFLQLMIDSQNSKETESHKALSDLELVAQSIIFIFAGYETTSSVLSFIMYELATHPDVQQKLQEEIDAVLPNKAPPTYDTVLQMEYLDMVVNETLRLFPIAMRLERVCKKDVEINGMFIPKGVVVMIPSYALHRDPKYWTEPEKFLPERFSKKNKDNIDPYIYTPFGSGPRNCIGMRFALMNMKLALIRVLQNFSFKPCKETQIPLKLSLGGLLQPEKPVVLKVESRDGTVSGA
How it was run: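 Quantitative HTS format: compounds preincubated with 20nM human CYP3A4 and Luciferin-PPXE substrate at KM, reaction started by NADPH regeneration, stopped after 60 min, luciferase luminescence read 20 min later.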

[11] = target: Glucocorticoid receptor (Homo sapiens) (UniProt P04150); test: GR-GFP Redistribution (AID 450;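 active means compounds whose dose series gives a full or clear partial fitted curve of increased nuclear translocation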; further: potency means the concentration at half of the fitted maximal effect); settings: U2OS GR-GFP nuclear translocation, laser cytometry, 2 h
[12] = Confirmation and Secondary Assay for Modulators of Hemoglobin Beta Chain Splicing at IVS2 654 locus (AID 910; active means well fitted curve in the direction sought with a large enough effect; an effect the other way counts as inactive or inconclusive;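 further: HeLa cells stably carrying EGFP split by mutant beta-globin IVS2-654 intron; per-well total GFP intensity by laser scanning cytometry after 2-day treatment; % of control where 0% means no effect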); settings: HeLa EGFP-654 splicing reporter, GFP fluorescence, 48 h; series mostly up to 38.3 µM
How it was run: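 Readout: per-well total peak green fluorescence (488 nm ex, 500–520 nm em) from objects 5–250 µm, reflecting correct splicing of an EGFP-654 reporter. Compounds were applied for 2 days at 37 °C to overnight-plated HeLa EGFP-654 cells; controls were DMSO and 500 nM IVS2-654 PNA.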

[13] = Confirmation and Secondary Assay for Modulators of Hemoglobin Beta Chain Splicing at IVS2 705 locus (AID 930; active means well fitted curve in the direction sought with a large enough effect; an effect the other way counts as inactive or inconclusive;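 further: HeLa cells stably expressing the EGFP-705 splicing reporter; GFP fluorescence per well restored by corrected splicing of the IVS2-705 intron in EGFP; % of control where 0% means no effect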); settings: HeLa EGFP-705 splicing reporter, GFP fluorescence, 48 h; series mostly up to 38.3 µM
How it was run: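 HeLa EGFP-705 reporter; 500 cells/well, o/n 37C 5% CO2; cpd 2 d; 488 ex/500-520 em laser scan; total peak GFP intensity/well. Ref: 500 nM […] antisense PNA.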

[14] = target: Ubiquitin carboxyl-terminal hydrolase 1 (Homo sapiens) (UniProt O94782); test: Inhibitors of USP1/UAF1: Pilot qHTS (AID 504865; active means well fitted curve in the direction sought with a large enough effect; an effect the other way counts as inactive or inconclusive;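 further: rhodamine fluorescence freed from ubiquitin-rhodamine substrate followed over time; top concentration of the series differs between compounds; on the % scale 0 is the no-effect control and ±100 the full control effect; nearly all actives have a fitted effect of over 35% in size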); settings: purified USP1/UAF1, Ub-rhodamine cleavage fluorescence; series mostly up to 54.9 µM
Chain of Ubiquitin carboxyl-terminal hydrolase 1 (Homo sapiens) (O94782 whole entry, looked up): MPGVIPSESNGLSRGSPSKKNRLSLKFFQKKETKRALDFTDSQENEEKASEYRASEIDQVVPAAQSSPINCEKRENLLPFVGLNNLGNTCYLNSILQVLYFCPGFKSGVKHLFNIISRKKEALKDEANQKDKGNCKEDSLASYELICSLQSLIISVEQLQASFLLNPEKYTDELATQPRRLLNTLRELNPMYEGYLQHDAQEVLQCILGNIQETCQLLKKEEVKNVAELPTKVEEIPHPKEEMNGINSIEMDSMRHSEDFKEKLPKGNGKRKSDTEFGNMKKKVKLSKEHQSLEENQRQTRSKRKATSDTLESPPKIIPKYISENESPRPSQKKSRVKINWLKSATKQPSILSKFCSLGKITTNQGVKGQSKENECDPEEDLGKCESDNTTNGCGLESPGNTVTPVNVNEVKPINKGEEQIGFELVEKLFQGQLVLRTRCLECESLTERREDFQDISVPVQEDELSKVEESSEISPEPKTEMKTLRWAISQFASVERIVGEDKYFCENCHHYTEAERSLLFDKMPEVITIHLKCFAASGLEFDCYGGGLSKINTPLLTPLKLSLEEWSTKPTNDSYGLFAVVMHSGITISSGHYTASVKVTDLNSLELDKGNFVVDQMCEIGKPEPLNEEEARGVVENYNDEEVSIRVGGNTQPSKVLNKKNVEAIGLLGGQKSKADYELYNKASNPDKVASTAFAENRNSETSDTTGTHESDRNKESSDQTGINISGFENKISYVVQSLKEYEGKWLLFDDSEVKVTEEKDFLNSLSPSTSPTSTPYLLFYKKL
How it was run: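 In 50mM HEPES pH 7.8 containing 0.5mM EDTA, 1mM TCEP, 0.1 mg/ml BSA and 0.01% Tween-20, 1nM USP1/UAF1 is exposed to compound for 15 min, then Ub-Rho (150nM final) is added and fluorescence is read over time.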

[15] = target: Cytochrome P450 2C19 (Homo sapiens) (UniProt P33261); test: qHTS Assay for Inhibitors and Substrates of Cytochrome P450 2C19 (AID 899; active means well fitted curve in the direction sought with a large enough effect; an effect the other way counts as inactive or inconclusive; further: potency means the concentration at half of the fitted maximal effect; nearly all actives have a fitted effect of over 60% in size); settings: recombinant CYP2C19, luciferin-H EGE luminescence; series mostly up to 57.1 µM
Chain of Cytochrome P450 2C19 (Homo sapiens) (P33261 whole entry, looked up): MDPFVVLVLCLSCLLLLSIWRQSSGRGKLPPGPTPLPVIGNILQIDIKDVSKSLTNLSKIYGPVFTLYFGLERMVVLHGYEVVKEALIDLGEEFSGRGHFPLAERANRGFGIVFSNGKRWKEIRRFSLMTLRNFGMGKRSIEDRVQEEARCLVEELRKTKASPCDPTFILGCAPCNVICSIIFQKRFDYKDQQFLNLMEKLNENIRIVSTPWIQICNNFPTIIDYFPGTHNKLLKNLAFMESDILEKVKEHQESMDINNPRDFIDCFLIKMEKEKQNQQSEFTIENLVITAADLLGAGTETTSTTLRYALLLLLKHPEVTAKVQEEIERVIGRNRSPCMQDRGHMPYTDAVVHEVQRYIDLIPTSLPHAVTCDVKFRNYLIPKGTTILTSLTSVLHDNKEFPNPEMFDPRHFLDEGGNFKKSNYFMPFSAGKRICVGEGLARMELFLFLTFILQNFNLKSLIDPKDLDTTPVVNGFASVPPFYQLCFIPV
How it was run: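 Reactions contain 5nM enzyme, 10uM Luciferin-H EGE (KM) and 50mM KPO4; compound preincubates 10 min at 37C, NADPH regeneration starts turnover for 60 min. Luminescence after detection reagent gives activity.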

[16] = measured here: cell count channel max response
[17] = measured here: lipid channel max response

O=C(Nc1ccccc1)N1CC[C@@]2(CCCN(C(=O)c3csnn3)C2)C1
-5.15%: max response [7, 16]
inactive: Potency [1] > 11.4 µM | activity change, negative = inhibition [2] 9.61% | activity, negative = inhibition [3] 0.432% | Potency [4] > 46 µM | Potency [5] | Potency [6] | activity change, negative = inhibition [7] 6.56% | outcome [8]
6.65%: max response [7, 17]

CC(C)CN1CCCC2(CCN(C(=O)c3cnccn3)CC2)C1
inactive: Potency [1] > 11.4 µM | Potency [9] | activity, negative = inhibition [3] 7.99% | Potency [4] > 46 µM | Potency [5] | Potency [6] | Potency [10] | activity change, negative = inhibition [7] 1.42% | outcome [8]
9.23%: max response [7, 17]
5.13%: max response [7, 16]

COc1ccc(CNc2nc(-c3ccc(C(=O)N(C)C)cc3)nc3ccccc23)c(OC)c1
8.44%: max response [7, 17]
active: Potency [9] 15.8 µM
-11.3%: max response [7, 16]
inactive: Potency [1] > 11.4 µM | Potency [11] > 46 µM | Potency [4] > 46 µM | Potency [5] | Potency [10] | Potency [12] | outcome [13] | activity change, negative = inhibition [7] 6.93% | Potency [14] | outcome [8]

COc1ccc(-n2c(=O)c(-c3cccs3)nc3cnc(N4CCNCC4)nc32)cc1
inactive: Potency [1] > 11.4 µM | Potency [11] > 9.22 µM | Potency [4] > 46 µM | Potency [5] | Potency [6] | Potency [10] | activity change, negative = inhibition [7] 2.69% | outcome [8]
active: Potency [9] 5.01 µM
6.61%: max response [7, 17]
3.53%: max response [7, 16]

CCNc1ncc2nc(-c3ccc(OC)cc3)c(=O)n(Cc3cccc(OC)c3)c2n1
inactive: Potency [1] > 11.4 µM | Potency [11] > 9.22 µM | Potency [4] > 46 µM | Potency [5] | Potency [10] | activity change, negative = inhibition [7] -12% | outcome [8]
active: Potency [9] 15.8 µM
-21.5%: max response [7, 16]
-29.7%: max response [7, 17]

CC(=O)N1CCC2(CC1)CN(Cc1ccc(C#N)cc1)C2
inactive: Potency [1] > 11.4 µM | activity change, negative = inhibition [2] 0.883% | Potency [4] > 46 µM | Potency [5] | Potency [6] | activity change, negative = inhibition [7] -1.35% | outcome [8]
-0.217%: max response [7, 17]
-0.767%: max response [7, 16]

CS(=O)(=O)N1CCC2(CC1)CN(C(=O)Nc1cccc(F)c1)C2
inactive: Potency [1] > 11.4 µM | activity change, negative = inhibition [2] 3.65% | activity, negative = inhibition [3] 13.3% | Potency [4] > 46 µM | Potency [5] | Potency [6] | activity change, negative = inhibition [7] 5.56% | outcome [8]
24.9%: max response [7, 17]
15.2%: max response [7, 16]

O=C(Oc1ccccc1)N1CCC[C@@]2(CCN(c3ccncc3)C2)C1
active: Potency [9] 20 µM | Potency [15] 5.01 µM
23.8%: max response [7, 17]
inactive: Potency [1] > 11.4 µM | activity, negative = inhibition [3] -2.61% | Potency [4] > 46 µM | Potency [5] | Potency [6] | Potency [10] | activity change, negative = inhibition [7] 4.19% | outcome [8]
13.6%: max response [7, 16]
